Some of the results follow. A number with no mark means an inactive call. Activity calls are given as the source filed them.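 Rule for the calls, unless noted: active = mean inhibition of the triplicate above the hit cutoff set for the earlier primary screen (cut at about 25% in these data); inactive = the rest.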
Biological target: Insulin-degrading enzyme (Homo sapiens) (UniProt P14735)
Test: human IDE inhibitors in live cells, confirmation, fluorescence polarization, HEK cells, FAbetaB substrate (AID 435028;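 active = mean inhibition across triplicate wells above the cutoff set by the earlier primary insulin-degrading enzyme screen, cut at about 16% in these data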;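 note: 0% = DMSO wells and 100% = 60 µM reference IDE inhibitor Ii1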)
Settings: FAbetaB cleavage, at 5.59 µM, stronger effect = higher value

Sequence of Insulin-degrading enzyme (Homo sapiens) (P14735 whole entry, looked up): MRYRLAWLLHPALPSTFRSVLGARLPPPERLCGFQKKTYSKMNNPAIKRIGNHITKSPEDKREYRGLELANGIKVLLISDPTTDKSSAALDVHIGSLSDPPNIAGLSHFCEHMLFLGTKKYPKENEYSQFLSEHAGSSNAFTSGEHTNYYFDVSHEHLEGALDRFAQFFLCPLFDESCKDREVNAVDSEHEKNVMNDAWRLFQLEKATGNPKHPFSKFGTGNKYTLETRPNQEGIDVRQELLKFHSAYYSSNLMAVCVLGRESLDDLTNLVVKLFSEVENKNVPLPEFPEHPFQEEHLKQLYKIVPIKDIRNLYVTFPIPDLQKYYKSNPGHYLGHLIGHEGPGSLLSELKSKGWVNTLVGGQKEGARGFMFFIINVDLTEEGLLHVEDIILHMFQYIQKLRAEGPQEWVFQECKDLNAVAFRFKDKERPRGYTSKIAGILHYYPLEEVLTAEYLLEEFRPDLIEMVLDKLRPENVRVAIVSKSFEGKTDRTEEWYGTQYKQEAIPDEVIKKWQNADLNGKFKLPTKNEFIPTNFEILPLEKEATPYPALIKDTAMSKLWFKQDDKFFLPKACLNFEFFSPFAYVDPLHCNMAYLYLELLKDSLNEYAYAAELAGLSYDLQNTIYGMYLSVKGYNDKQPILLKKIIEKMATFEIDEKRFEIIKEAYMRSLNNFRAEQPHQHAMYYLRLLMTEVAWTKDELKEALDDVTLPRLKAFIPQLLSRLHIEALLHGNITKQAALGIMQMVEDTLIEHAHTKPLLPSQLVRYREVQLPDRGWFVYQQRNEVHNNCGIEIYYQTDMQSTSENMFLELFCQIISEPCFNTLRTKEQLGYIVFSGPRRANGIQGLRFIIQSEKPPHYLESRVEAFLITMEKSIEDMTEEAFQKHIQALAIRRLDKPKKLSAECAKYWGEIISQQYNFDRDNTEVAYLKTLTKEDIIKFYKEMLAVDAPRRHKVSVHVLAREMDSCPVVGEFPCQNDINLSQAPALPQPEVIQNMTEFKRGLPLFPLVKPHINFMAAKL

Compound	inhibition
O=C(Nc1ccc(Cl)c(Cl)c1)N1CC=C(c2ccccc2)CC1	4.7%
COc1ccc(C(=O)Nc2nc(-c3ccc(S(=O)(=O)N4CCOCC4)cc3)cs2)cc1	3.32%
COc1ccc(N=C(C)c2sc3ccccc3c2O)cc1	56.1% (active)
N#C/C(=C\c1ccc(O)c(O)c1)C(=O)NCc1ccccc1	43.1% (active)
Nc1c(C(=O)c2cccs2)sc2nsc(SCCN3CCCCC3)c12	54.9% (active)
Fc1ccc2[nH]c3c(N4CCSCC4)ncnc3c2c1	7.91%
N#CC1=C(N)Oc2c(sc3ccccc23)C1c1ccco1 (stereo not drawn)	55.6% (active)
O=C(Oc1c(-c2ccco2)oc2ccccc2c1=O)c1cccnc1	93% (active)
COc1cc(/C=C(\C#N)c2nc3c(s2)CC(C)CC3)ccc1O (stereo not drawn)	161% (active)
O=C(/C=C(O)/C=C/c1ccc(O)cc1)/C=C/c1ccc(O)cc1	50% (active)

System: not listed separately
Test: cytotoxicity in HEK cells, cytotoxicity control for IDE inhibitor project, cell-based, luminescence (AID 449730; in the data active = inhibition above about 22%;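 note: 0% = vehicle wells and 100% = reference cytotoxic drug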)
Settings: HEK293 cytotoxicity, ATP luminescence; at 5.59 µM; stronger effect = higher value

Compound	inhibition
O=C(Nc1ccc(Cl)c(Cl)c1)N1CC=C(c2ccccc2)CC1	8.42%
COc1ccc(C(=O)Nc2nc(-c3ccc(S(=O)(=O)N4CCOCC4)cc3)cs2)cc1	68.2% (active)
COc1ccc(N=C(C)c2sc3ccccc3c2O)cc1	15.2%
N#C/C(=C\c1ccc(O)c(O)c1)C(=O)NCc1ccccc1	6.24%
Nc1c(C(=O)c2cccs2)sc2nsc(SCCN3CCCCC3)c12	18.4%
Fc1ccc2[nH]c3c(N4CCSCC4)ncnc3c2c1	49.2% (active)
N#CC1=C(N)Oc2c(sc3ccccc23)C1c1ccco1 (stereo not drawn)	39.4% (active)
O=C(Oc1c(-c2ccco2)oc2ccccc2c1=O)c1cccnc1	8.69%
COc1cc(/C=C(\C#N)c2nc3c(s2)CC(C)CC3)ccc1O (stereo not drawn)	11.3%
O=C(/C=C(O)/C=C/c1ccc(O)cc1)/C=C/c1ccc(O)cc1	7.11%

Biological target: Platelet-activating factor acetylhydrolase (Homo sapiens) (UniProt Q13093)
Sequence (Q13093 whole entry, looked up): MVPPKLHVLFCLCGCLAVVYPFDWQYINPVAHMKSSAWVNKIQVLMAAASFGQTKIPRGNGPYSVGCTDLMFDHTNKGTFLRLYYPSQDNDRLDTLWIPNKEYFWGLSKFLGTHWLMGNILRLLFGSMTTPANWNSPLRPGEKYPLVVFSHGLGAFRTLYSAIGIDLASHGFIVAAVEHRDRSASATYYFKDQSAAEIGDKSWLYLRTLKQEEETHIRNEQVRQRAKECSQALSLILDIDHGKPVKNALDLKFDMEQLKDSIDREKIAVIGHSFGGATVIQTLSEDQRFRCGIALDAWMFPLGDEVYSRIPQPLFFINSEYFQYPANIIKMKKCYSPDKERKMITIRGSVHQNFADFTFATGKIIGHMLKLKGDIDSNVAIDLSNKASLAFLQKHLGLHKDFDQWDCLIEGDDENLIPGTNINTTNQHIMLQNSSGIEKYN
Test: pPAFAH (PLA2G7) enzyme inhibitors, confirmation, biochemical, fluorescence polarization, human (AID 463230);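 note: 0% = enzyme with DMSO and 100% = wells lacking pPAFAH enzyme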
Settings: recombinant pPAFAH, FP-Rh probe fluorescence polarization; at 3.39 µM; stronger effect = higher value

Compound	inhibition
COc1cccc(/C=N/NC(=O)c2[nH]nc3c2CCc2ccccc2-3)c1O	38.9% (active)
Cc1ccc(-n2c(C)cc(/C=C(\C#N)C(=O)NCC3CCCO3)c2C)cc1 (stereo not drawn)	63.7% (active)
CC1(OC(=O)C2CCCC2)C(=O)C=C2C=C(c3ccc(C#N)cc3)OC=C2C1=O (stereo not drawn)	53.2% (active)
Cc1cc(C(=O)CSc2nc(N)cc(=O)[nH]2)c(C)n1-c1cccc(F)c1	51.8% (active)
Cc1cc(C(=O)CSc2nc(N)cc(=O)[nH]2)c(C)n1CCc1ccc(Cl)cc1	74.3% (active)
CN(C)S(=O)(=O)c1cccc(-c2nn(-c3ccccc3)cc2/C=C2\SC(=S)N(CC(=O)O)C2=O)c1	40.4% (active)
CC(C)C1N=C2c3ccccc3N=C(SCC(=O)c3ccc(O)c(O)c3)N2C1=O (stereo not drawn)	54.5% (active)
O=C(CCC1CCCCC1)Nc1cc(C(F)(F)F)ccc1N1CCOCC1	6.87%
O=C(O)C(c1ccccc1)N1C(=O)/C(=C\c2ccc(-c3cccc(Cl)c3)o2)SC1=S (stereo not drawn)	55.4% (active)
Cc1ccc(-c2noc(CSc3nnc(-c4ccncc4)n3-c3ccc(F)cc3)n2)cc1	1.52%
COc1cccc(CNC(=O)CCC2CCCN(C(=O)c3ccc(F)c(Cl)c3)C2)c1 (stereo not drawn)	17.2%
Cc1ccc(S(=O)(=O)NCc2csc(C)n2)c(C)c1	2.33%
CC1CCCCC1NC(=O)COC(=O)Cc1ccc(Cl)cc1 (stereo not drawn)	22.3%
Cc1ccc(/C=N/NC(=O)c2cc3ccccc3cc2O)o1	9.89%
CC(=O)N1CCN(C(=O)c2cc(-c3ccc(C)o3)nc3ccccc23)CC1	5.07%
COCC(C)NC(=O)c1ccc(-n2nc(C(F)(F)F)cc2-c2cccs2)cc1 (stereo not drawn)	23.6%
O=C(Nc1nc(-c2ccco2)c(-c2ccco2)s1)c1ccco1	17.3%
O=C(N/N=C/c1cccnc1)c1cc2ccccc2cc1O	5.94%
COc1ccc(/C=C/C(=O)c2cc(Br)ccc(=O)c2O)cc1	20.5%
Cc1ccccc1-n1c(SCC(=O)Nc2cccc3ccccc23)nc(O)cc1=O	4.9%
CCc1ccc(CN(C)C(=O)CCc2nnc(-c3ccc(-c4ccccc4)cc3)o2)nc1	11.8%
CCOc1ccc(NS(=O)(=O)c2ccc(C(=O)NCC(c3ccccc3OC)N3CCCC3)cc2)cc1 (stereo not drawn)	45.4% (active)
COc1cc(C2CC(=O)N3CN(Cc4ccccc4)CSC3=C2C#N)ccc1OCc1ccccc1 (stereo not drawn)	14.2%

— PubChem BioAssay
